According to article PMC7819943, “Rice protein-binding microarrays: a tool to detect cis-acting elements near promoter regions in rice”:
Over roughly 35,000 sequences, “fluorescence intensity (a.u.)” has its median near 10,000; the highest 2% begin near 52,000. The list comes from a sample in which the highest values are over-represented; it also holds similar and randomly drawn sequences.

What follows are sequences tested against T1, OsWOX13 (Oryza sativa, UniProt Q5QMM3 1-267) (assay: protein-binding microarray (RPBM); PBS, 2% BSA, 51.3 ng/ul salmon testes DNA, 50 uM zinc acetate, 200 nM TF, 25 C, 1 h; high values mean tight binding). Details: protein: recombinant; tags: N-terminal polyhistidine and DsRed monomer fusion (pET32a); label: CyDye5-dUTP incorporated in the synthesized complementary strand; 3' TTTTT single-stranded linker to array surface; dsDNA, one strand shown.
T1 sequence: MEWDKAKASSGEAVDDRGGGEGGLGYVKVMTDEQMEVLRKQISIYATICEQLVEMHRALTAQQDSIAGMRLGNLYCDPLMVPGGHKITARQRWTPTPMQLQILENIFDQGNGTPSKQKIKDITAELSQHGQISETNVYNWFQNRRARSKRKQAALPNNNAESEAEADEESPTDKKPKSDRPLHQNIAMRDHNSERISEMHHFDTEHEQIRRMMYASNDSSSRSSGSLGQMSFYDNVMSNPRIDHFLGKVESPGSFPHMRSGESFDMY
Outline: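 Per-feature fluorescence intensity (arbitrary units), read on an Axon 4000B scanner, is the binding signal. Transcription factors carrying an N-terminal polyhistidine tag and DsRed fusion were expressed in E. coli BL21-CodonPlus and purified on Ni–NTA. A custom Agilent array, made double-stranded by primer extension with Cy5-dUTP and blocked with 2% BSA, was incubated with 200 nM protein in PBS, 2% BSA, salmon testes DNA and 50 µM zinc acetate at 25 °C for 1 h and then washed.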
For “CTCATAACACTTTCCTAATTGCCTCATATGCGGCCTTCCCCGGAGTCACCTAGTGCAG”, the binding signal was 7620 fluorescence intensity (a.u.).
In the case of “TTGCTAATGACGGATTAATTAGGCTTAATAAATTCGTCTCCGGAGTCACCTAGTGCAG”, the binding signal is reported as 33900 fluorescence intensity (a.u.).
With “AATAAGGGACTTAATTAGTCTAGGTTAAACTGGATGTTGCCGGAGTCACCTAGTGCAG” the binding signal was 4640 fluorescence intensity (a.u.).
In the case of “ATGCAAAGTTGCAGGGATTGATTGGCTGTTTCGTTTGCTACGGAGTCACCTAGTGCAG”, the binding signal is reported as 21800 fluorescence intensity (a.u.).
In the case of “CATCCAAATTGGCAAAGGCCGCCTCTTTCTTTAATTAACCCGGAGTCACCTAGTGCAG”, the binding signal is reported as 14100 fluorescence intensity (a.u.).
For “TAGCTAGATTGATAATGTACATATATGAATTTGTATGCGACGGAGTCACCTAGTGCAG”, the binding signal was 55500 fluorescence intensity (a.u.).
For “TAGCTGATTATTACAGATGTTGGAGGATGAATAATTGTGACGGAGTCACCTAGTGCAG”, the binding signal was 13500 fluorescence intensity (a.u.).
With “AGTATAATTAGCATACTATGATATCGATATACACGTTATGCGGAGTCACCTAGTGCAG” the binding signal was 31400 fluorescence intensity (a.u.).
In the case of “AAGATAAAATGTATGATTGTATGCCTAATTTGAATAGTGGCGGAGTCACCTAGTGCAG”, the binding signal is reported as 15900 fluorescence intensity (a.u.).
With “ATCGTGATTGATGGCATTGGTATAGATTTCGAGCATTGGCCGGAGTCACCTAGTGCAG” the binding signal was 63900 fluorescence intensity (a.u.).
For “TGCGTGATTAGCTGATAATACACGTGAATTATGTATGACGCGGAGTCACCTAGTGCAG”, the binding signal was 52800 fluorescence intensity (a.u.).
For “TTGTATAAATTGCTATTAGATTGGCTATATATGAATTAGACGGAGTCACCTAGTGCAG”, the binding signal was 37500 fluorescence intensity (a.u.).
For “TTGACATCATCATTGACGTGATAGATATAGTATATTAGACCGGAGTCACCTAGTGCAG”, the binding signal was 17000 fluorescence intensity (a.u.).
“ACAAATTGAGTGTTATAGTGAGATGGCATCGGAGATGAGCCGGAGTCACCTAGTGCAG” was tested, and the binding signal was 32400 fluorescence intensity (a.u.).
With “CAAGATTGGGCGAGGGAGGGAGGAGTCCAGATCCTGCCTCCGGAGTCACCTAGTGCAG” the binding signal was 3250 fluorescence intensity (a.u.).
For “ATTCTCGATTTAACACTAATCATCATTATCCTAATAACCACGGAGTCACCTAGTGCAG”, the binding signal was 6320 fluorescence intensity (a.u.).
For “CTTAATTTAGAGTTGATTTTGGAGTTTCTTTTATCGTAGTCGGAGTCACCTAGTGCAG”, the binding signal was 39500 fluorescence intensity (a.u.).
For “ATTACTTATCTGATTTACGATCCGACTTAACCACTGTATTCGGAGTCACCTAGTGCAG”, the binding signal was 4150 fluorescence intensity (a.u.).
“ACAAATTGGTCACTGGCTGAATAGTTTCTACATCAGTTAACGGAGTCACCTAGTGCAG” was tested, and the binding signal was 6570 fluorescence intensity (a.u.).
With “CGTAAACATCTGATGAGTACCTCACATGTTGAACATCTCCCGGAGTCACCTAGTGCAG” the binding signal was 3900 fluorescence intensity (a.u.).
“GTTGAAGGATCTGGATGATTAGACGAGCGATGGATCAGGTCGGAGTCACCTAGTGCAG” was tested, and the binding signal was 3720 fluorescence intensity (a.u.).
In the case of “TGCTGATTGGTATGCATAGAGTATGTATGGAAACCTTGTGCGGAGTCACCTAGTGCAG”, the binding signal is reported as 56600 fluorescence intensity (a.u.).
“ATGTGAAATTGAATGCAGTAGTATGCACATGAAACTTGGGCGGAGTCACCTAGTGCAG” was tested, and the binding signal was 11300 fluorescence intensity (a.u.).
“ATAGTATATGATGGATGAGATGGATGCATAGATGGATTGGCGGAGTCACCTAGTGCAG” was tested, and the binding signal was 3330 fluorescence intensity (a.u.).
In the case of “ATACTTGATTTAAAATGAAAACATAGACAAATGTATGGTACGGAGTCACCTAGTGCAG”, the binding signal is reported as 23800 fluorescence intensity (a.u.).
“TGTCAGATTGGATGGATTGTGCTACTGTACATGCATAGTGCGGAGTCACCTAGTGCAG” was tested, and the binding signal was 37000 fluorescence intensity (a.u.).
In the case of “TCAGTATGTGATTGATTGAAAACTGAAATGGTAGACATACCGGAGTCACCTAGTGCAG”, the binding signal is reported as 53400 fluorescence intensity (a.u.).
In the case of “CCCGTGGCTCGACTTGATGGCGTGGAGAATGGACGAGTACCGGAGTCACCTAGTGCAG”, the binding signal is reported as 6970 fluorescence intensity (a.u.).
In the case of “TTATAATTAGAACTTTTATATGTGTGTTATGCACGACTTACGGAGTCACCTAGTGCAG”, the binding signal is reported as 4050 fluorescence intensity (a.u.).
With “ATTTGATCCAAATTATATGGTTATTAATCAAATCCCATAGCGGAGTCACCTAGTGCAG” the binding signal was 10200 fluorescence intensity (a.u.).
“GTTAATTGATTAGCAAAAGGTACTATACATATATTCTTTTCGGAGTCACCTAGTGCAG” was tested, and the binding signal was 33800 fluorescence intensity (a.u.).
In the case of “GCAAATGTAGGTAAGATTGAGATTGACTTTATGTGGGTCCCGGAGTCACCTAGTGCAG”, the binding signal is reported as 12500 fluorescence intensity (a.u.).
With “CGTACCAGCTGATTGATGGTGTCACTCACCAAATGTTCTTCGGAGTCACCTAGTGCAG” the binding signal was 34300 fluorescence intensity (a.u.).
In the case of “TTCTGATTGATGTCAGGAGTGGCGTGCGTACCAGTGCTGTCGGAGTCACCTAGTGCAG”, the binding signal is reported as 58100 fluorescence intensity (a.u.).
For “TGGATCCTGATTGGATCCTGATTGGCGTTGCGGCCGTGTCCGGAGTCACCTAGTGCAG”, the binding signal was 65000 fluorescence intensity (a.u.).
For “GACGCGTCGGTGCTGATTGACTCGACGGCCGGCAACGTGGCGGAGTCACCTAGTGCAG”, the binding signal was 22800 fluorescence intensity (a.u.).
With “TCGACTTCTGATTGATGTCAGTAATGGTGTACCAGTGCTGCGGAGTCACCTAGTGCAG” the binding signal was 41200 fluorescence intensity (a.u.).
For “GTGATTGGCGCGATCCGTGCGCTTGCCGTCTTGCCGGCGTCGGAGTCACCTAGTGCAG”, the binding signal was 30100 fluorescence intensity (a.u.).
“TGTCCTCCTGCTCCTGATTGGATCGGTAGAAAGGTGGCGGCGGAGTCACCTAGTGCAG” was tested, and the binding signal was 11000 fluorescence intensity (a.u.).
For “GCCGGTGATTGGCGTGGCGTGGCGTGGCGTGGCGCGGTGTCGGAGTCACCTAGTGCAG”, the binding signal was 52600 fluorescence intensity (a.u.).
“GCGGATTGGTTGCCTGACCCTCCTCCTCCTCCTCCTCCTCCGGAGTCACCTAGTGCAG” was tested, and the binding signal was 8490 fluorescence intensity (a.u.).
For “TACTGATGAGCCACTGACGGGTGGGGCCAGTTGACTGACACGGAGTCACCTAGTGCAG”, the binding signal was 6930 fluorescence intensity (a.u.).
